Source: PubChem (National Center for Advancing Translational Sciences (NCATS))
In the library only some 12% were active in any assay of this set; here they are far more common.
Cycloheximide cs: counter-screen for Shiga toxin inhibitors: cycloheximide protein synthesis inhibition. cell reporter, cycloheximide protein synthesis inhibition counterscreen. max response, %. AID 2314. actives 12% (n = 300,000); in the data active = max response mostly above about 13%, no sharp cut-off; inactive = mostly below about 14%; also: read at 38.3 µM for the half of the compounds with a filed dose; 0% is about no effect
Sm TGR inh: S. mansoni TGR enzyme inhibition. Potency, µM (highest dose often 114 µM), for inactives: top-dose activity change, negative = inhibition, hits mostly inhibitors. purified TGR, DTNB reduction, TNB absorbance 405 nm. Q962Y6. actives 3% (n = 360,000). AID 485364; active = well fitted inhibition curve with a large enough effect; also: potency is read from the fitted curve at half-maximal effect; % is scaled to controls: 0 for no effect and ±100 for the full control effect; nearly all actives have a fitted effect of over 60% in size
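TGR 20 nM + NADPH 100 uM (dispensed conc.), cpd preinc 15 min RT; start with NADPH (500 uM addition) then DTNB (15 mM addition). Kinetic TNB absorbance, 405 nm filter. Four-parameter Hill fit across titration.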
Shiga inhibitor: Shiga toxin inhibition; Vero cells, Shiga toxin protein synthesis inhibition reporter; inhibition, % at 38.7 µM; actives 9.2% (n = 290,000); in the data active = inhibition mostly above about 28%, no sharp cut-off; inactive = mostly below about 43%; also: 0% is about no effect
FMDV inh: foot and mouth disease virus antiviral activity; AID 1159524; Potency, µM (titrated, usually from 57.9 µM), without a hit: at the top dose activity change, negative = inhibition, most hits filed as inhibitors; actives 1.2% (n = 410,000); FMDV antiviral cell-based qHTS; calls by dose curve; tested in HEK293T cells; also: read-out not given here; potency is read from the fitted curve at half-maximal effect; % is scaled to controls: 0 for no effect and ±100 for the full control effect; nearly all actives have a fitted effect of over 45% in size
An asterisk follows results filed as active.

Cc1cccc(-n2c(C)cc(/C=C3/C(=N)N4C(c5ccccc5)=CSC4=NC3=O)c2C)c1 was read as Cycloheximide cs 0, Sm TGR inh 9%, Shiga inhibitor -8 and FMDV inh 0%.
For Cc1ccc(Cl)cc1NC(=O)Nc1nnc(N2CCCC(C)C2)s1 (stereo not drawn) the results were Sm TGR inh 27% and FMDV inh -5%.
`Cc1ccc(N(CC(=O)NCCc2ccccc2C)S(=O)(=O)N(C)C)cc1` gave Sm TGR inh -1% and FMDV inh -6%.
COc1ccc(CCNCc2c(C(=O)O)c(C)n(Cc3cccc(Cl)c3)c2C)c(OC)c1OC was read as Sm TGR inh 0% and FMDV inh -15%.
Screening Nc1nonc1-c1noc(-c2ccccc2)n1 returned Cycloheximide cs 42*, Sm TGR inh -4%, Shiga inhibitor 57* and FMDV inh 57%.
Screening Cc1ccc(C(=O)N2CCC(N3CCC(C(=O)N4CCOCC4)CC3)CC2)cc1C returned Cycloheximide cs -1, Sm TGR inh 6%, Shiga inhibitor -5 and FMDV inh -6%.
Screening COc1ccc(OC)c(-c2ccnc(-n3ncc(C(=O)N4CCN(CCO)CC4)c3C3CC3)n2)c1 returned FMDV inh -8%.
Cc1ccc(O)c(-c2cc(-c3cccc(F)c3)n[nH]2)c1 was read as Cycloheximide cs 24*, Sm TGR inh 19%, Shiga inhibitor 60 and FMDV inh 36%.
COc1ccc(OCC#CCN2CCNCC2)cc1 was read as Cycloheximide cs 11, Sm TGR inh -26%, Shiga inhibitor 17 and FMDV inh 15%.
O=C(CCCOc1ccccc1)Nc1ccc(Cl)c(S(=O)(=O)N2CCOCC2)c1 was read as FMDV inh 28µM*.
`Cc1ccc(-c2nnc(-c3ccc(NC(=O)Cc4cccs4)cc3)o2)cc1` gave Cycloheximide cs 6, Sm TGR inh 11%, Shiga inhibitor 7 and FMDV inh 44%.
For Cc1ccc(-n2c(SCC(=O)NCc3ccco3)nc3sc(C)c(C)c3c2=O)cc1 the results were Cycloheximide cs 11, Sm TGR inh 18%, Shiga inhibitor 18 and FMDV inh 14%.
For Cc1cccc(NC(=O)Cc2cccs2)n1 the results were Cycloheximide cs 33*, Sm TGR inh -8%, Shiga inhibitor 69* and FMDV inh 75%.
O=C1C2CCN(CC2)C1Cc1ccc(OCc2ccccc2)cc1 (stereo not drawn) was read as Cycloheximide cs 23*, Sm TGR inh 13%, Shiga inhibitor 22 and FMDV inh 42%.
`CCCC(=O)Nc1ccc(NC(=O)c2ccccn2)cn1` gave Cycloheximide cs 23*, Sm TGR inh 6%, Shiga inhibitor 48 and FMDV inh 23%.
`CCOC(=O)c1ccc(N=c2sc(C(=O)OC)cc(=O)n2Cc2ccc3c(c2)OCO3)cc1` gave Cycloheximide cs 1, Sm TGR inh 5%, Shiga inhibitor 11 and FMDV inh inconclusive.
`O=C1CCCC(O)=C1N=Nc1cccc(C(=O)O)c1` gave Cycloheximide cs 17*, Sm TGR inh -26%, Shiga inhibitor 59 and FMDV inh -24%.
Cc1ccc(-c2cc(-c3cccc(F)c3)n[nH]2)c(O)c1 was read as Cycloheximide cs 31*, Sm TGR inh -12%, Shiga inhibitor 76* and FMDV inh 60%.
Screening CCNC(=S)Nc1cc(C)ccn1 returned Cycloheximide cs 14, Sm TGR inh inconclusive, Shiga inhibitor 29* and FMDV inh 30%.
For Cc1c(Cl)cccc1Nc1nn2c(=O)c3ccc(C(=O)NCCC4=CCCCC4)cc3nc2s1 the results were Sm TGR inh -15% and FMDV inh inconclusive.
Screening Cc1nn(CC(=O)NCc2ccccc2Cl)c(=O)c2cccn12 returned Sm TGR inh 7% and FMDV inh 9%.
COCCn1c(C)cc(C(=O)CSc2nc3ccccc3c(=O)n2Cc2ccco2)c1C was read as Cycloheximide cs 23*, Sm TGR inh -13%, Shiga inhibitor 96* and FMDV inh -11%.
For C=C1CN(Cc2ccccc2)S(=O)(=O)c2ccccc21 the results were Cycloheximide cs -9, Sm TGR inh 18µM*, Shiga inhibitor -8 and FMDV inh -9%.
`OC1CCN(Cc2ccc3c(c2)CN(Cc2ccc(Oc4ncccn4)cc2)CCO3)CC1` gave FMDV inh -6%.
CCC[C@@H]1C[C@@H](C(=O)N[C@@H]([C@H]2O[C@H](SC)[C@H](O)[C@@H](O)[C@H]2O)[C@@H](C)O)N(C)C1 was read as Cycloheximide cs 5 and Shiga inhibitor -5.
`Cc1ccc(O)c(NC(=S)NC(=O)/C=C/c2ccccc2)c1` gave Cycloheximide cs 5, Sm TGR inh 6%, Shiga inhibitor 7 and FMDV inh -3%.
For O=C(NCc1ccccn1)c1ccc2nc(C3CCCCC3)oc2c1 the results were Cycloheximide cs 22*, Sm TGR inh -2%, Shiga inhibitor 32* and FMDV inh 30%.
